# Experimental data from PubChem BioAssay.
# Values joined by “and” are separate entries in the source; they are usually repeats but may differ in a detail not shown here. Identical values can stand only once.
# Target: Carbonic anhydrase 2 (Homo sapiens) (UniProt P00918)
# Experiment: compounds binding carbonic anhydrase 2 – biochemical, small-molecule microarray, Alexa647-labelled CAII, profiling panel (AID 1122)
# Conditions: CAII-A647 binding fluorescence, higher = more signal
row,SMILES,composite z-score
1,C=CCN(C(=O)C(c1cccs1)N(CCOCCO)C(=O)/C=C\C(=O)O)c1ccc(OC)cc1 (stereo unspecified),-0.655 and -0.65
2,C#CCN1C(/C=C/c2ccccc2)C(=O)OC[C@H]1c1ccccc1 (stereo partly specified),-0.114 and 0.493
3,CO[C@@H]1COC(=O)CC=C[C@H](C)COC(=O)[C@H](C)NC(=O)CC=C[C@H]1C,-0.427
4,Cc1cc2c(nc1C)CCCN2CC(O)CN1CCCc2nc(-c3ccc(Br)cc3)ccc21 (stereo unspecified),0.492 and 0.401
5,C=CCN(CCCCC)C(=O)C(c1cccs1)N(CCOCCO)C(=O)/C=C\C(=O)O (stereo unspecified),0.86 and 0.368
6,COc1ccc(-c2ccc3c(n2)CCCN3CC(O)CN2CCCc3nc(-c4ccc(Br)cc4)ccc32)cc1 (stereo unspecified),0.491 and 0.44
7,C=C[C@H](OC)[C@@H](O)c1ccc(OCCO)cc1,0.934 and 0.835
8,C=CCN(C(=O)C1N(CCCCCCO)C(=O)C2C(C(=O)O)C3C=CC21O3)c1ccc(OC)cc1 (stereo unspecified),0.981 and 0.391
9,O=C1C[C@]2(c3ccc([N+](=O)[O-])cc3)C(=O)N(Cc3ccccc3)c3cc(CO)ccc3[C@H]2N1C1CCCCC1,0.272 and 0.439
10,C=CCN(C(=O)C1N(c2c(Cl)cccc2CO)C(=O)C2C(C(=O)O)C3C=CC21O3)c1ccc(OC)cc1 (stereo unspecified),0.376 and -0.184
11,C=CCN(C(=O)C1N(CCOCCO)C(=O)C2C(C(=O)O)C3C=CC21O3)C(C)(C)C (stereo unspecified),-0.115 and -0.524
12,COC(=O)C1=C2N(Cc3ccccc3)C(C)=C(C(=O)OC)[C@@H](c3ccccc3)N2C(=O)[C@](O)(C(=O)OC)C1,0.416 and -0.0902
13,O=c1n(-c2ccccc2)c(=O)n2n1CC[C@@H]1C(=NOC[C@@H](O)COCc3ccco3)[C@H]3O[C@H]3[C@@H](O)[C@@H]12,-0.14 and 0.0148
14,CC(CO)N1C(=O)[C@@H]2C3C(=O)OCCC=C[C@H]3OC23C=CCN(c2ccc(Cl)cc2)C(=O)[C@@H]13 (stereo partly specified),0.889 and 0.596
15,CC(C)[Si]1(C(C)C)OCc2cc(CCCc3cc4c(c(CCc5ccccc5)n3)[Si](C(C)C)(C(C)C)OC4)nc(CCc3ccccc3)c21,-0.139 and 0.0411
16,C=CCN(Cc1ccccc1)C(=O)C1N(CCOCCO)C(=O)C2C(C(=O)O)C3C=CC21O3 (stereo unspecified),0.903 and 0.881
17,C[N+](C)(C)CCCCCCNC(=O)[C@H]1C[C@H]2C(=O)N[C@@H](CCCC[N+](C)(C)C)C(=O)N2[C@H]1c1cccc(OCCO)c1,0.655 and 0.419
18,CCCCCN1CC=CC23O[C@@H]4C=CCCOC(=O)C4[C@H]2C(=O)N(C(C)CO)[C@@H]3C1=O (stereo partly specified),0.792 and 0.844
19,O=C1[C@H]2[C@H]3[C@H](O)[C@H](O)CC(=NOCc4ccccc4)[C@H]3CC[C@H]2C(=O)N1Cc1ccccc1,0.0146
20,CO[C@H]1COC(=O)CC=C[C@H](C)[C@H](OC)COC(=O)[C@@H](C)COC(=O)CC=C[C@@H]1C,-0.173 and -0.455
21,CN1C(=O)C2CC=C([C@H]3Oc4ccccc4S(=O)(=O)N4CCC[C@@H]34)CC2C1=O (stereo partly specified),-0.296 and -0.322
22,C[C@@H](ON=C1[C@H]2CCn3c(=O)n(-c4ccccc4)c(=O)n3[C@H]2[C@H](O)[C@@H]2O[C@H]12)c1cn([C@H](CO)Cc2ccccc2)nn1,-0.0324
23,CCOC(=O)C[C@H]1[C@H](OC(=O)c2ccccc2-c2ccccc2)[C@@H](NC(=O)Cc2ccc(OC)cc2)c2cc(OCCCO)ccc2N1C(=O)c1ccc2ccccc2n1,-0.156 and 0.0959
24,CCOC(=O)[C@H](CC(C)C)NC(=O)CCC1CC(OC(=O)NCc2cccc3ccccc23)CC2(CCCC(COC(=O)NCc3ccccc3)O2)O1 (stereo partly specified),-0.3
25,Cc1ccc(S(=O)(=O)N[C@@H]2COC(=O)CC=C[C@@H](C)[C@@H]3C=C[C@H](O)[C@@H](COC(=O)CC=C[C@H]2C)O3)cc1,-0.0023 and 0.221
26,CO[C@@H]1COC(=O)[C@H](Cc2ccccc2)NC(=O)CC=C[C@@H](C)[C@H](OC)COC(=O)[C@@H](C)NC(=O)CC=C[C@H]1C,-0.0035 and 0.27

# System: not listed separately
# Experiment: COS7 lysate on small-molecule microarray, probe aHis, 635 nm (AID 1123);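 note: z-score combines 667nm fluorescence intensity with signal-to-noise per printed compound spot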
# Conditions: COS7 cell lysate, fluorescence, higher = more signal
row,SMILES,composite z-score
1,CC(C)=NOC[C@@H](O)COCc1ccco1,-0.115
2,COC(=O)C1=C(C)N(Cc2ccccc2)C2=C(C(C)=O)C[C@@](O)(C(=O)OC)C(=O)N2[C@@H]1c1ccccc1,0.463 and -0.221
3,COC(=O)[C@@]1(Cc2ccc(OC)cc2)[C@H]2c3cc(C(=O)N(C)C)n(Cc4ccc(O)c(OC)c4)c3C[C@H]2CN1C(=O)c1ccccc1,1.81 and 2.81
4,C=CC[C@H](O)c1ccc(OCCO)cc1,-0.263 and -1.45
5,CC(C)=NO[C@@H](C)c1cc(-c2c(C)cc(C)cc2C)no1,-0.177
6,C[N+](C)(C)CCCCNC(=O)[C@H]1C[C@H]2C(=O)N[C@@H](CCCC[N+](C)(C)C)C(=O)N2[C@H]1c1ccc(O)cc1,0.385 and 0.233
7,C[C@@]1([C@@H](NC(=O)Cc2ccccc2)c2ccc(-c3ccccc3)cc2)C[C@H]1C1CCCCC1,0.0877 and 1.59 and 2.69
8,CCN1C(=O)[C@H]2[C@H]3[C@H](O)[C@H](O)CC(=NOC)[C@@H]3CC[C@H]2C1=O,-0.417
9,O=C1NC(=O)C2C1C=CC(C(O)c1ccc([N+](=O)[O-])cc1)N2Nc1ccc(Cl)cc1Cl (stereo unspecified),2.95 and 2.03
10,C=C[C@H](C)[C@@H](O)c1ccc(OCCO)cc1,-0.135 and -0.25
11,CC(C)CON=C1C[C@@H](O)[C@@H](O)[C@@H]2[C@@H]3C(=O)N(c4cccc(Oc5ccccc5)c4)C(=O)[C@@H]3CC[C@H]12,0.328
12,CO[C@H]1COC(=O)CC=C[C@@H](C)COC(=O)[C@H](CCSC)NC(=O)CC=C[C@@H]1C,-0.335 and -0.552
13,C=C[C@@H](OC)[C@H](O)c1ccc(OCCO)cc1,-0.236 and -0.474
14,CCOC(=O)c1ccc(NC(=O)O[C@H]2[C@H](OC(=O)Nc3ccccc3)[C@@H](OC(=O)Nc3ccccc3)[C@@H](OC)O[C@@H]2CO)cc1,2.63 and 1.91
15,C=CCN(C(=O)C(c1cccs1)N(CCOCCO)C(=O)/C=C\C(=O)O)c1ccc(OC)cc1 (stereo unspecified),-0.718 and -1.36
16,C#CCN1C(/C=C/c2ccccc2)C(=O)OC[C@H]1c1ccccc1 (stereo partly specified),0.096 and 0.45
17,CO[C@@H]1COC(=O)CC=C[C@H](C)COC(=O)[C@H](C)NC(=O)CC=C[C@H]1C,-0.448
18,Cc1cc2c(nc1C)CCCN2CC(O)CN1CCCc2nc(-c3ccc(Br)cc3)ccc21 (stereo unspecified),0.531 and 1.25
19,C=CCN(CCCCC)C(=O)C(c1cccs1)N(CCOCCO)C(=O)/C=C\C(=O)O (stereo unspecified),-1.01 and -0.267
20,COc1ccc(-c2ccc3c(n2)CCCN3CC(O)CN2CCCc3nc(-c4ccc(Br)cc4)ccc32)cc1 (stereo unspecified),-0.0214 and 0.91

row,SMILES,composite z-score
1,C=C[C@H](OC)[C@@H](O)c1ccc(OCCO)cc1,-0.358 and -0.494
2,C=CCN(C(=O)C1N(CCCCCCO)C(=O)C2C(C(=O)O)C3C=CC21O3)c1ccc(OC)cc1 (stereo unspecified),3.24 and 2.93
3,O=C1C[C@]2(c3ccc([N+](=O)[O-])cc3)C(=O)N(Cc3ccccc3)c3cc(CO)ccc3[C@H]2N1C1CCCCC1,0.366 and 1.14
4,C=CCN(C(=O)C1N(c2c(Cl)cccc2CO)C(=O)C2C(C(=O)O)C3C=CC21O3)c1ccc(OC)cc1 (stereo unspecified),0.016 and -0.849
5,C=CCN(C(=O)C1N(CCOCCO)C(=O)C2C(C(=O)O)C3C=CC21O3)C(C)(C)C (stereo unspecified),-0.717 and -1.47
6,COC(=O)C1=C2N(Cc3ccccc3)C(C)=C(C(=O)OC)[C@@H](c3ccccc3)N2C(=O)[C@](O)(C(=O)OC)C1,0.877 and -0.0061
7,O=c1n(-c2ccccc2)c(=O)n2n1CC[C@@H]1C(=NOC[C@@H](O)COCc3ccco3)[C@H]3O[C@H]3[C@@H](O)[C@@H]12,-0.251 and -0.862
8,CC(CO)N1C(=O)[C@@H]2C3C(=O)OCCC=C[C@H]3OC23C=CCN(c2ccc(Cl)cc2)C(=O)[C@@H]13 (stereo partly specified),-0.31 and 0.287
9,CC(C)[Si]1(C(C)C)OCc2cc(CCCc3cc4c(c(CCc5ccccc5)n3)[Si](C(C)C)(C(C)C)OC4)nc(CCc3ccccc3)c21,0.002 and 0.081
10,C=CCN(Cc1ccccc1)C(=O)C1N(CCOCCO)C(=O)C2C(C(=O)O)C3C=CC21O3 (stereo unspecified),1.33 and -1.28
11,C[N+](C)(C)CCCCCCNC(=O)[C@H]1C[C@H]2C(=O)N[C@@H](CCCC[N+](C)(C)C)C(=O)N2[C@H]1c1cccc(OCCO)c1,0.897 and 0.214
12,CCCCCN1CC=CC23O[C@@H]4C=CCCOC(=O)C4[C@H]2C(=O)N(C(C)CO)[C@@H]3C1=O (stereo partly specified),0.654 and 1.55
13,O=C1[C@H]2[C@H]3[C@H](O)[C@H](O)CC(=NOCc4ccccc4)[C@H]3CC[C@H]2C(=O)N1Cc1ccccc1,0.233
14,CO[C@H]1COC(=O)CC=C[C@H](C)[C@H](OC)COC(=O)[C@@H](C)COC(=O)CC=C[C@@H]1C,-0.315 and -0.798
15,CN1C(=O)C2CC=C([C@H]3Oc4ccccc4S(=O)(=O)N4CCC[C@@H]34)CC2C1=O (stereo partly specified),-0.616 and -0.564
16,C[C@@H](ON=C1[C@H]2CCn3c(=O)n(-c4ccccc4)c(=O)n3[C@H]2[C@H](O)[C@@H]2O[C@H]12)c1cn([C@H](CO)Cc2ccccc2)nn1,0.392
17,CCOC(=O)C[C@H]1[C@H](OC(=O)c2ccccc2-c2ccccc2)[C@@H](NC(=O)Cc2ccc(OC)cc2)c2cc(OCCCO)ccc2N1C(=O)c1ccc2ccccc2n1,0.411 and 1.57
18,CCOC(=O)[C@H](CC(C)C)NC(=O)CCC1CC(OC(=O)NCc2cccc3ccccc23)CC2(CCCC(COC(=O)NCc3ccccc3)O2)O1 (stereo partly specified),0.043
19,Cc1ccc(S(=O)(=O)N[C@@H]2COC(=O)CC=C[C@@H](C)[C@@H]3C=C[C@H](O)[C@@H](COC(=O)CC=C[C@H]2C)O3)cc1,-0.348 and 0.043
20,CO[C@@H]1COC(=O)[C@H](Cc2ccccc2)NC(=O)CC=C[C@@H](C)[C@H](OC)COC(=O)[C@@H](C)NC(=O)CC=C[C@H]1C,-0.0816 and -0.0434
